Consider 40 compounds from PubChem BioAssay (NCATS).

Assay [1] concerns the target Rap guanine nucleotide exchange factor 3 (Homo sapiens) (UniProt O95398). The assay can be described thus: Confirmatory qHTS for agonist of cAMP-regulated guanine nucleotide exchange factor 3 (EPAC1) (AID 1645881).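 Note: EPAC1 catalysed release of BODIPY-GDP from Rap1B seen as fluorescence loss; 100% = effect of cAMP agonist control; nearly all actives have a fitted effect of over 75% in size.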 In general terms: qHTS replaces the single test concentration by a dilution series.
Assay [2] deals with Rap guanine nucleotide exchange factor 4 (Homo sapiens) (UniProt Q8WZA2). The assay is described as follows: Confirmatory qHTS for agonist of cAMP-regulated guanine nucleotide exchange factor 4 (EPAC2) (AID 1645884).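 Note: nucleotide exchange releases bodipy-GDP from Rap1 and this lowers its fluorescence; % is set by controls: 0 for no effect and ±100 for the full control effect; nearly all actives have a fitted effect of over 65% in size.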
Assay [3] shares this target. The assay is described as follows: Confirmatory qHTS for antagonist of cAMP-regulated guanine nucleotide exchange factor 4 (EPAC2) (AID 1645885). For activity change, negative = inhibition: % is set by controls: 0 for no effect and ±100 for the full control effect. Note: nearly all actives have a fitted effect of over 25% in size. Note: potency is the fitted concentration of half-maximal effect.
The target of assay [4] is Rap guanine nucleotide exchange factor 3 (Homo sapiens) (UniProt O95398). The assay is described as follows: Counterscreen qHTS for antagonist of cAMP-regulated guanine nucleotide exchange factor 3 (EPAC1) (AID 1645888). Note: % of control where 0% means no effect. The essentials: (§1)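 Measured: fluorescence of BODIPY-GDP bound to Rap1B, which falls as exchange proceeds. Conditions include 50 uM competing GDP, 5 and 30 min reads, and a later cAMP challenge for antagonist detection.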
(In general: Counterscreens check selectivity or assay interference.)

Assay [5] has the same target. The assay is described as follows: Counterscreen qHTS for agonist of cAMP-regulated guanine nucleotide exchange factor 3 (EPAC1) (AID 1645889). Note: % of control where 0% means no effect; nearly all actives have a fitted effect of over 40% in size. The method in brief:
as §1

Inconclusive results are not listed. Values without a mark were called inactive. Calls of active or inactive are those of the source. Calls come from the whole dose curve; as a rule, active = well fitted curve in the direction sought with a large enough effect; inconclusive = small, poorly fitted or top-dose-only effect, or another doubt; inactive = no such curve, though single readings can be large; an effect the other way counts as inactive or inconclusive.

Chain of Rap guanine nucleotide exchange factor 3 (Homo sapiens) (O95398 whole entry, looked up): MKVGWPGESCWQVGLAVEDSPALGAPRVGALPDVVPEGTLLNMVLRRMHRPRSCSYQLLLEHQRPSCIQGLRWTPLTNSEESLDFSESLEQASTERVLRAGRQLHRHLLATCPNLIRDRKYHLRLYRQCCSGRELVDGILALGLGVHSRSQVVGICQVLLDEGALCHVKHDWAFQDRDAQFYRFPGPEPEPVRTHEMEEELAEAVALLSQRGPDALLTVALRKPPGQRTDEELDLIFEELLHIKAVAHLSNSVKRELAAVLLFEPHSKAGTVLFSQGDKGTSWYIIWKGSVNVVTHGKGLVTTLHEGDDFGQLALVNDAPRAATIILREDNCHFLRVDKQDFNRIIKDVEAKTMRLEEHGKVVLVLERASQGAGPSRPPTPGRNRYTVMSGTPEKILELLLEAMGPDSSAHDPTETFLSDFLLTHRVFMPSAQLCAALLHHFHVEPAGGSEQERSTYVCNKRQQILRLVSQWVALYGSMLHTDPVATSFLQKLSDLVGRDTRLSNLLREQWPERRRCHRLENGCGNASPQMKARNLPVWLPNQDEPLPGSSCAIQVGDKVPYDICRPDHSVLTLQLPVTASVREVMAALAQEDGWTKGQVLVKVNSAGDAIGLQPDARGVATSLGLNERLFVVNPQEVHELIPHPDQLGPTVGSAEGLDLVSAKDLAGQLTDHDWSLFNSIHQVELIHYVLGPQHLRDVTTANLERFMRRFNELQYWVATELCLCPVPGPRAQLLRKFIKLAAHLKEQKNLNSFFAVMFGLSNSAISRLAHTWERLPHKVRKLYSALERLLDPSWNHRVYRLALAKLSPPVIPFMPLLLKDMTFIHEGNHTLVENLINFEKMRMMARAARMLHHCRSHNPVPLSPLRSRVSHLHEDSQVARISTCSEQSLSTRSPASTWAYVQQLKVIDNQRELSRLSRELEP
Chain of Rap guanine nucleotide exchange factor 4 (Homo sapiens) (Q8WZA2 whole entry, looked up): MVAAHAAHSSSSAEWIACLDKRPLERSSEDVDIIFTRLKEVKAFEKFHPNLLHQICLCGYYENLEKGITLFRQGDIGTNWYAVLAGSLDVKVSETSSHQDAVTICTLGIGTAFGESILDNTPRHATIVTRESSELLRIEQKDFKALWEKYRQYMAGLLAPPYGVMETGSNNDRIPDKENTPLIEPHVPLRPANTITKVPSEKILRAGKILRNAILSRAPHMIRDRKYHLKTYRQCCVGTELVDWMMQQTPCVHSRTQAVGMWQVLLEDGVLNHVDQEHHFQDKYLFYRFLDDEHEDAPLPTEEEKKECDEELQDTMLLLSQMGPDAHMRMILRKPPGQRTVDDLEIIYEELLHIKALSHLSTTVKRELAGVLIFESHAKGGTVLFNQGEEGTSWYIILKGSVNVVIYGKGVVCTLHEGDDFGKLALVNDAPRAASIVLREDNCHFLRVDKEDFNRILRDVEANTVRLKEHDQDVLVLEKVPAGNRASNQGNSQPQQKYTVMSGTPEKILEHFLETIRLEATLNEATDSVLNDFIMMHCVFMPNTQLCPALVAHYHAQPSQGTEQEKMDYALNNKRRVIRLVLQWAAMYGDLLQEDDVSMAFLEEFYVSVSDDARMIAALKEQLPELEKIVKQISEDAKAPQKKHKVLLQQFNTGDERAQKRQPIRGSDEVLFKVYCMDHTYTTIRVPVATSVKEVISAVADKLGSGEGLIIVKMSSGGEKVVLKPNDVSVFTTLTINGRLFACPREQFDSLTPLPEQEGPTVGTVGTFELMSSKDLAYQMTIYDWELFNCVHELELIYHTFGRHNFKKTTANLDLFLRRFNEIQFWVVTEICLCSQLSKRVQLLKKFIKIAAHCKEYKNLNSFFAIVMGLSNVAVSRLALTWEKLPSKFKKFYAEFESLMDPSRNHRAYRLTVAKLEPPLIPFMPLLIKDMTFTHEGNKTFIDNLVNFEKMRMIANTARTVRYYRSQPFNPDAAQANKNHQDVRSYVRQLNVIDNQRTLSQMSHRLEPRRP

Take `COc1ccc(OC)c(-n2c(SC)nnc2-c2c[nH]c3ccccc23)c1`: the Potency result in assay [1], in assay [2], in assay [3] and in assay [4] was “inactive” in each case.

`CCc1nc2c(OCc3ccc(C(F)(F)F)cc3)cccn2c1N(C)C(=O)C(C)C`: the Potency result in assay [1] and in assay [3] was “inactive” throughout. Further, the activation in assay [2] is -0.706% [at 17.1 µM, percent relative to cAMP agonist control]. For the same compound, the activity change, negative = inhibition in assay [4] was -5.96% [at 30.8 µM].

As to `CC(C)(C)NC(=O)C(c1ccc(C#N)cc1)n1c(=O)c(-c2ccco2)nc2ccccc21` (stereo unspecified), the Potency entry in assay [1], in assay [2], in assay [3], in assay [4] and in assay [5] was “inactive” each time.

Take `O=S(=O)(Nc1cc(Sc2ncn[nH]2)c(O)c2ccccc12)c1ccccc1`: the Potency entry in assay [1] and in assay [3] was “inactive” in each case. Moreover, the activation in assay [2] was 4.4% [at 17.1 µM, percent relative to cAMP agonist control]. Moreover, the activity change, negative = inhibition in assay [4] is 3.32% [at 30.8 µM].

As to `O=C(Nc1ccc(NC(=O)c2ccco2)c(Cl)c1)c1ccc2c(c1)OCCO2`, the Potency entry in assay [1], in assay [2], in assay [3], in assay [4] and in assay [5] was “inactive” throughout.

As for `ON=C(c1ccccc1)c1ccc2c3c(cccc13)CC2`, the Potency entry in assay [1], in assay [2], in assay [3] and in assay [4] was “inactive” in each case.

In the case of `Clc1ccc(-c2nnc(-c3ccco3)nc2N2CCCCC2)cc1`, the Potency result in assay [1] and in assay [3] was “inactive” in each case. The activation in assay [2] was 3.88% [at 17.1 µM, percent relative to cAMP agonist control]. The activity change, negative = inhibition in assay [4] was 13.5% [at 30.8 µM].

For `COc1cc(/C=C2\SC(=S)N(CCCCC(=O)O)C2=O)ccc1OS(=O)(=O)c1ccc(C)cc1`, the Potency entry in assay [1] and in assay [3] was “inactive” in each case. Further, the activation in assay [2] is -4.35% [at 17.1 µM, percent relative to cAMP agonist control]. Further, in assay [4], the activity change, negative = inhibition was -18.6% [at 30.8 µM].

Consider `CCCc1ccc2oc(C(=O)NCCc3nc(C(=O)OCC)cs3)c(C)c2c1`, for which the Potency entry in assay [1] and in assay [3] was “inactive” throughout. The activation in assay [2] is -3.74% [at 17.1 µM, percent relative to cAMP agonist control]. In addition, the activity change, negative = inhibition in assay [4] is -14.7% [at 30.8 µM].

Regarding `Cc1nc(-c2ccc(Cl)cc2)sc1CCNC(=O)c1cccs1`, the Potency result in assay [1], in assay [2], in assay [3] and in assay [4] was “inactive” each time.

Take `O=S(=O)(Nc1ccc(Cl)cc1NS(=O)(=O)c1ccccc1)c1ccccc1`: the Potency result in assay [1] and in assay [3] was “inactive” throughout. Moreover, the activation in assay [2] is 1.88% [at 17.1 µM, percent relative to cAMP agonist control]. The activity change, negative = inhibition in assay [4] was -27.8% [at 30.8 µM].

Consider `C[C@@H]1COC(=O)[C@H](NC(=O)OCC2c3ccccc3-c3ccccc32)C/C=C\C[C@@H](CC(=O)N[C@H](CO)Cc2ccccc2)C(=O)N1`, for which the Potency result in assay [1] and in assay [3] was “inactive” each time. The activation in assay [2] was 2.82% [at 17.1 µM, percent relative to cAMP agonist control]; in assay [5], -0.359% [at 30.8 µM]. Besides, the activity change, negative = inhibition in assay [4] was -6.46% [at 30.8 µM].

With `Cc1cc(N2CCN(c3cccc(C(F)(F)F)c3)CC2)n2nc(-c3ccccc3C)nc2n1`, the Potency result in assay [1], in assay [2], in assay [3], in assay [4] and in assay [5] was “inactive” each time.

On to `CNC(=S)N1CCc2cc(OC)c(OC)cc2C1COc1ccc(F)cc1` (stereo unspecified), for which the Potency result in assay [1] and in assay [3] was “inactive” throughout. Also, the activation in assay [2] is 0% [at 17.1 µM, percent relative to cAMP agonist control]; in assay [5], 46.8% [at 30.8 µM]. The activity change, negative = inhibition in assay [4] is -1.54% [at 30.8 µM].

In the case of `COC(=O)c1nn(-c2ccccc2)c(Sc2ccc(OC)cc2)c1/C=N/O`, the Potency result in assay [1] and in assay [3] was “inactive” in each case. Also, the activation was -5.43% [at 17.1 µM, percent relative to cAMP agonist control] in assay [2] and 23% [at 30.8 µM] in assay [5]. The activity change, negative = inhibition in assay [4] is -27.4% [at 30.8 µM].

As to `Cc1ccccc1Cn1nnc2c(=O)[nH]c(C3CCCN(C(=O)c4ccc(C(C)(C)C)cc4)C3)nc21` (stereo unspecified), the Potency entry in assay [1], in assay [2], in assay [3], in assay [4] and in assay [5] was “inactive” throughout.

With `COc1ccc(-n2c(C)cc(/C=C3\SC(=O)NC3=O)c2C)cc1`, the Potency result in assay [1], in assay [2], in assay [3], in assay [4] and in assay [5] was “inactive” in each case.

For the compound `Oc1cccc(-c2nc3ncccn3c2Nc2cccc(C(F)(F)F)c2)c1`, the Potency result in assay [1], in assay [2], in assay [3], in assay [4] and in assay [5] was “inactive” in each case.

For `COc1cc(-c2cc(OC)c3c(C)oc(C)c3c(=O)c2)ccc1OC(=O)c1ccc(C)cc1`, the Potency result in assay [1], in assay [2], in assay [3], in assay [4] and in assay [5] was “inactive” each time.

In the case of `COc1cc(/C=C2\SC(=O)N(CC(=O)Nc3ccc(C)cc3)C2=O)cc(Cl)c1OCC(=O)O`, the Potency result in assay [1], in assay [2], in assay [3], in assay [4] and in assay [5] was “inactive” in each case.

Turning to `COc1ccc(/C=C2\Sc3ccc(C(=O)N4CCN(Cc5ccccc5)CC4)cc3N(C)C2=O)cc1OC`, the Potency entry in assay [1], in assay [2], in assay [3], in assay [4] and in assay [5] was “inactive” in each case.

As for `Cc1[nH]c(=O)nc(SCc2cccc(Cl)c2)c1C#N`, the Potency result in assay [1], in assay [2], in assay [3], in assay [4] and in assay [5] was “inactive” throughout.

For `Cc1oc2c(O)c(O)ccc2c(=O)c1-c1cnn(-c2ccccc2)c1`, the Potency result in assay [1] and in assay [3] was “inactive” each time. Moreover, the activation was 2.28% [at 17.1 µM, percent relative to cAMP agonist control] in assay [2] and 28.8% [at 30.8 µM] in assay [5]. Also, the activity change, negative = inhibition in assay [4] was -26.8% [at 30.8 µM].

`CCOC(=O)Cc1nn(Cc2ccc(Cl)cc2)c(=O)c2ccccc12`: the Potency entry in assay [1], in assay [2], in assay [3], in assay [4] and in assay [5] was “inactive” throughout.

As to `Cc1ccc(S(=O)(=O)Nc2ccc(S(=O)(=O)Nc3nccs3)cc2)cc1C`, the Potency result in assay [1], in assay [2], in assay [3], in assay [4] and in assay [5] was “inactive” each time.

With `CCC1(c2ccccc2)SCC(c2ccccc2)=NC1=O` (stereo unspecified), the Potency result in assay [1], in assay [2], in assay [3], in assay [4] and in assay [5] was “inactive” throughout.

`CC(C)(C)c1ccc(C(=O)NCC2CCCN2S(=O)(=O)c2ccccc2)cc1` (stereo unspecified): the Potency entry in assay [1], in assay [2], in assay [3], in assay [4] and in assay [5] was “inactive” throughout.

Take `CCN(CC)C(=O)c1ccc2c(c1)N(Cc1ccc(C(F)(F)F)cc1)C(=O)c1ccccc1S2`: the Potency entry in assay [1], in assay [2], in assay [4] and in assay [5] was “inactive” throughout. Also, the outcome in assay [3] was “inactive [at 12.7 µM]”.

`CC(C)c1ccc(S(=O)(=O)Nc2ccc3c(c2)OCO3)cc1`: the Potency result in assay [1], in assay [2], in assay [3], in assay [4] and in assay [5] was “inactive” each time.

Regarding `CC1CC2(NC(=O)NC2=O)C(C)CN1C` (stereo unspecified), the Potency entry in assay [1], in assay [2], in assay [3], in assay [4] and in assay [5] was “inactive” in each case.

With `O=C1C=CC(c2ccccc2)(c2ccccc2)CC1`, the Potency entry in assay [1] and in assay [3] was “inactive” each time. Moreover, the activation was 8.73% [at 17.1 µM, percent relative to cAMP agonist control] in assay [2] and 29.7% [at 30.8 µM] in assay [5]. Moreover, in assay [4], the activity change, negative = inhibition was -3.3% [at 30.8 µM].

Take `CCc1ccc(-n2c(CCC(=O)O)ccc2-c2cccs2)cc1`: the Potency result in assay [1], in assay [2], in assay [3], in assay [4] and in assay [5] was “inactive” each time.

Take `CCOCc1nnc(NC(=O)C2c3ccccc3Oc3ccccc32)s1`: the Potency result in assay [1], in assay [2], in assay [4] and in assay [5] was “inactive” each time. Besides, the Potency in assay [3] was 67.5 µM (active).

For the compound `Cc1cc2nc(-c3ccco3)c(Cc3cccc(F)c3)n2c(C)c1Br`, the Potency result in assay [1] and in assay [3] was “inactive” each time. Further, the activation in assay [2] was 6.3% [at 17.1 µM, percent relative to cAMP agonist control]; in assay [5], 10.5% [at 30.8 µM]. In assay [4], the activity change, negative = inhibition is -4.32% [at 30.8 µM].

`COc1ccc(NC(=O)CN2CCN(c3c(C)cc(C)cc3C)CC2)cc1`: the Potency result in assay [1] and in assay [3] was “inactive” in each case. Besides, the activation in assay [2] is 7.83% [at 17.1 µM, percent relative to cAMP agonist control]; in assay [5], 16.1% [at 30.8 µM]. The activity change, negative = inhibition in assay [4] was 9.75% [at 30.8 µM].

Turning to `Oc1c(C(Nc2nccs2)c2ccc(C(F)(F)F)cc2)ccc2cccnc12` (stereo unspecified), the Potency result in assay [1] and in assay [3] was “inactive” in each case. In addition, the activation was -2.43% [at 17.1 µM, percent relative to cAMP agonist control] in assay [2] and 3.72% [at 30.8 µM] in assay [5]. Besides, the activity change, negative = inhibition in assay [4] was -18% [at 30.8 µM].

In the case of `Cc1ccc(Cl)cc1NS(=O)(=O)c1ccccc1`, the Potency entry in assay [1] and in assay [3] was “inactive” in each case. The activation is 2.77% [at 17.1 µM, percent relative to cAMP agonist control] in assay [2] and 7.24% [at 30.8 µM] in assay [5]. The activity change, negative = inhibition in assay [4] is 0.85% [at 30.8 µM].

In the case of `O=C(CSc1nc(-c2cccs2)nc2cc(=O)[nH]n12)Nc1cccc(C(F)(F)F)c1`, the Potency result in assay [1], in assay [2], in assay [4] and in assay [5] was “inactive” each time. Also, the outcome in assay [3] is “inactive [at 12.7 µM]”.

Take `Cc1cc(C(=O)Cn2ncc(Cl)c(Cl)c2=O)c(C)n1CC(F)(F)F`: the Potency entry in assay [1] and in assay [3] was “inactive” in each case. In addition, the activation in assay [2] was 1.17% [at 17.1 µM, percent relative to cAMP agonist control]; in assay [5], 8.2% [at 30.8 µM]. In addition, the activity change, negative = inhibition in assay [4] was -8.86% [at 30.8 µM].

Take `CCCCC[C@@H](C)N1C[C@@H](COCc2ccccc2)Oc2cc(N3CC[C@H](O)C3)ccc2S1(=O)=O`: the Potency entry in assay [1] and in assay [3] was “inactive” throughout. Also, the activation in assay [2] is -2.04% [at 17.1 µM, percent relative to cAMP agonist control]; in assay [5], 2.97% [at 30.8 µM]. Also, in assay [4], the activity change, negative = inhibition is -7.58% [at 30.8 µM].
